# From PubChem BioAssay
# IP6K1 inh: Primary qHTS assay for small molecule inhibitors of Inositol hexaphosphate kinase 1 (IP6K1). Inositol hexakisphosphate kinase 1 (Homo sapiens), Q92551. IP6K1 kinase, ADP-Glo luminescence, 2 h; active compounds read low. activity change, % (series mostly up to about 58 µM). 0.81% of 140,000 active. AID 1645851, 2021; in the data active means activity change below about -25%; further: on the % scale 0 is the no-effect control and ±100 the full control effect
# Target sequence (Q92551 whole entry, looked up): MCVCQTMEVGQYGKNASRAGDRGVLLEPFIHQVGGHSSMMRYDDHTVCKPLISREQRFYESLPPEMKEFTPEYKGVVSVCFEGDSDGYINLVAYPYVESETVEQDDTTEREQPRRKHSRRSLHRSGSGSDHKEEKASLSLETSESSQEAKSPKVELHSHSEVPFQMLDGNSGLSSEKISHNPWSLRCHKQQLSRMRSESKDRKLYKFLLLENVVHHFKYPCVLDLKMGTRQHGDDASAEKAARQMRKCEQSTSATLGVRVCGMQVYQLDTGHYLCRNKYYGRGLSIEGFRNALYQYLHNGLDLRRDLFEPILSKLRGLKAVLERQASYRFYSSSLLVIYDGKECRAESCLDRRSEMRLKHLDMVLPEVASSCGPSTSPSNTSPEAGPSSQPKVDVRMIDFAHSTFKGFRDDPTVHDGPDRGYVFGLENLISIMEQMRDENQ
#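 ADP-Glo luminescence measures ADP made by human IP6K1 during a 2 h RT reaction with ATP/IP6 (mix at 1.3 mM/130 uM); top library doses 57.5 and 19.1 uM final.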
# HEK293 viab: GF-AFC viability counterscreen for inhibitors of alpha-synuclein gene (SNCA) expression; 0.12% of 150,000 active; Potency, µM (highest dose often 57.1 µM), for the others: top-dose activity change, negative = cytotoxicity, usual class: cytotoxic; HEK-293-SNCA-luc viability, GF-AFC fluorescence, 24 h;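 further: potency means the concentration at half of the fitted maximal effect; 0% = DMSO-treated cells and -100% = medium-only wells without cells; nearly all actives have a fitted effect of over 30% in size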
#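 HEK-293-SNCA-luc cells (1500/well) plated 24 h, then exposed 24 h to a dilution series; GF-AFC added 30 min at 37C, fluorescence 405/540 nm; normalised to medium-only and DMSO wells, Hill fit.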
# KDM5B inhibitor: Primary screen for KDM5B Histone Demethylases FDH-coupled qHTS. Lysine-specific demethylase 5B (Homo sapiens), Q9UGL1. KDM5B demethylase, FDH-coupled NADH fluorescence (FDH is formaldehyde dehydrogenase). Potency, µM (top dose mostly 57.7 µM), usual class: inhibitors. 2.6% of 220,000 active. AID 1347165, 2019; further: potency means the concentration at half of the fitted maximal effect; 0% is about no effect; nearly all actives have a fitted effect of over 70% in size
#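 Compound dilutions met 200 nM (final) KDM5BΔAP for 10 min at room temperature before substrate addition. The substrate mix held 12.5 µM H3K4me3 with cofactors 25 µM α-ketoglutarate and 50 µM Fe²⁺. NADH signal gain over 30 min defined activity.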
# SNCA expr inh: Primary qHTS assay for inhibitors of alpha-synuclein gene (SNCA) expression; 0.17% of 140,000 active; Potency, µM (highest dose often 57.2 µM), for inactives: top-dose activity change, negative = inhibition, usual class: inhibitors; AID 1671194, 2021; HEK-293 SNCA-luciferase knock-in, luminescence, 24 h;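 further: potency means the concentration at half of the fitted maximal effect; plate controls were DMSO cells for no effect and cell-free wells for full effect; nearly all actives have a fitted effect of over 45% in size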
# * marks the source's active call; other numbers are inactive results; i = inactive; ? = inconclusive; nt = no result given; [ ] = remark or other dose. Shown are actives, neighbours in structure and some others; about 3% of the full set was active somewhere. Unless noted, the call rests on the fitted dose curve; in most records, active means well fitted curve in the direction sought with a large enough effect; inconclusive means small, poorly fitted or top-dose-only effect, or another doubt; inactive means no such curve, though single readings can be large; an effect the other way counts as inactive or inconclusive.
SMILES,IP6K1 inh,HEK293 viab,KDM5B inhibitor,SNCA expr inh
COc1cc(-c2onc(C)c2C(=O)NCCc2ccc(F)cc2)cc(OC)c1OC,1.5,-6.1%,28.2µM*,-4.0%
CN(C)C[C@@H]1CN(c2ncccn2)C[C@H]1NC(=O)Cc1cccc(Cl)c1,11.7,-4.7%,?,-0.6%
CCOc1ccccc1CNC(=O)c1noc(-c2ccc3c(c2)OCO3)n1,14.6,1.8%,31.6µM*,11.5%
COc1cccc(-c2nc3cnccn3c2NCCC(=O)N2CCc3ccccc32)c1,20.8,23.8%,22.4µM*,10.0%
CCc1nc2nccc(-c3ccc(OC)cc3F)n2n1,-9.1,7.3%,i,-19.3%
COc1ccccc1-c1cccc(C(=O)N2CCC[C@H]2C(=O)N2CCC(c3ccccc3)CC2)c1,2.6,-2.2%[12.5 µM],nt,?
CCCc1ccc(S(=O)(=O)N2CCC3(CC2)[C@H](C(=O)NC)[C@@H](OC(N)=O)C(=O)N3C)cc1,7.5,nt,nt,nt
c1ccc(Nc2cc3c(cn2)CN(Cc2ccsc2)CCN3)cc1,12.0,?,39.8µM*,26.9%[87.6 µM]
CCOc1ccc(C(=O)N2CCCC3(C2)Nc2cccnc2NC3=NC2CCCC2)cc1 (stereo unspecified),0.0,?,31.6µM*,-23.7%
COc1ccc(CN[C@@H]2C=C[C@@H](c3c(C)nn(-c4ccccc4)c3C)C2)cc1,-7.2,?,?,33.8%[87.6 µM]
O=[S+]1([O-])NC2(CCCN(Cc3ccc(C(F)(F)F)cc3)C2)COc2ccccc21 (stereo unspecified),-5.1,-3.5%,?,-1.9%
CC(C)CCN1CCNC(=O)C1CC(=O)N(Cc1cnn(C)c1)C1CC1 (stereo unspecified),-5.7,-3.9%,15.8µM*,-10.1%
O=C(c1nc(-c2cccc(C(F)(F)F)c2)c2ccccn12)N1CCN(c2ncccn2)CC1,36.7,10.3%,25.1µM*,-8.2%
Cc1ccc(NC(=O)N2CCc3c(C(=O)NCCCN4CCCC4=O)cccc32)cc1,-4.8,1.6%,i,2µM*
O=C(NCCCc1ccccc1)c1n[nH]c2c1CN(C(=O)c1ccc3c(c1)OCO3)CC2,-0.6,9.4%,nt,?
COc1ccc(Cn2c(=O)c(C(=O)NCc3cccc(F)c3)nc3cccnc32)cc1,-2.6,-15.1%,nt,-4.2%
COc1ccc(-c2cc(C(=O)N3CCOCC3)c3c(C4CCNC4)nn(C)c3n2)cc1 (stereo unspecified),0.8,-2.2%,79.4µM*,0.7%
CCc1nc(CN2CC[C@@H](c3ccc4c(c3)OCO4)[C@H](O)C2)c(C)[nH]1,-3.2,-0.2%,25.1µM*,2.6%
COC(=O)CNC(=O)c1nc(-c2ccccc2OC)c2cnccn12,-15.8,7.5%,100µM*,142.6%
COc1cc(C2CC(=O)Oc3c2c(=O)[nH]c2ccccc32)cc(OC)c1OC (stereo unspecified),-13.9,5.2%,?,17.1%
COc1ccccc1-c1nc2cnccn2c1NCCC(=O)Nc1ccc(C)cc1C,16.0,?,?,-8.4%
COc1ccc(-c2ccc3c(c2)C(=O)N2CC[C@H](NC(=O)c4cccs4)[C@H]2C(=O)N3)cc1,-8.0,3.7%,?,20.3%
Cc1noc(C)c1-c1cc(-c2cccc(O)c2)cn2cncc12,-23.9,-5.0%[87.6 µM],?,16.5%[87.6 µM]
COCCN=C1Nc2ncccc2NC12CCCN(C(=O)c1cccc(OC)c1)C2 (stereo unspecified),3.3,2.8%,31.6µM*,-5.1%
Cc1cc(C)n2nc(C(=O)NCC3COc4ccccc4C3)cc2n1 (stereo unspecified),14.7,3.3%,22.4µM*,74.3%
SMILES,IP6K1 inh,HEK293 viab,KDM5B inhibitor,SNCA expr inh
CN(C)C[C@@H]1CN(c2ncccn2)C[C@H]1NS(=O)(=O)c1ccc(Cl)cc1,18.2,-13.3%,28.2µM*,13.2%
COc1ccccc1NC(=O)c1cc(-c2ccccc2C(F)(F)F)nc2c1cnn2C,-6.5,nt,nt,nt
O=C(NCc1ccccc1Cl)c1ccc2nnc(CC3CC3)n2c1,-2.8,5.2%,nt,4.6%
CCCc1noc(-c2ccn3c(CNC(=O)c4ccccc4F)nnc3c2)n1,7.4,-8.9%,8.91µM*,-29.8%
CCc1ccc(CNC(=O)c2noc(-c3ccc4c(c3)OCO4)n2)cc1,1.9,15.4%,?,139.1%
N#Cc1cccc(CN[C@H]2[C@H](O)[C@H](O)C[C@@H]2c2ccc(N3CCOCC3)nc2)c1,3.7,-13.6%[87.6 µM],?,-7.4%[87.6 µM]
O=C(c1cncc(Br)c1)N1CCCC(Cc2nc(C3CCOCC3)no2)C1 (stereo unspecified),2.3,-4.7%,31.6µM*,4.7%
Cc1ccc(C(=O)N[C@H]2C[C@@H](c3nc(-c4ccc5c(c4)OCO5)no3)N(C)C2)cc1,-6.9,-17.7%[87.6 µM],i,23.3%[87.6 µM]
COc1ccc(-c2cn3cc(C(=O)NCc4cccc(OC)c4)nc3s2)cc1,2.0,-18.9%,nt,-4.7%
Cc1cn2nc(C(=O)Nc3cccc(F)c3C)cc2c(N(C)Cc2ccccc2)n1,-14.5,-12.1%,28.2µM*,34.5%
COc1nccnc1NC1CCNCC1,-0.1,-12.6%,15.8µM*,-20.9%
Cc1ccc(-c2cc(C(=O)NCCCc3ccccc3)c3cnn(C)c3n2)c(C)c1,-4.5,-4.9%,nt,-7.9%
COc1cccc(-c2ccc(C(=O)NCCNC(=O)c3ccccn3)cc2)c1,-12.3,nt,nt,nt
O=C1CCN(CC(O)C(F)(F)F)c2ccc(F)cc2CN1Cc1ccccc1 (stereo unspecified),-15.2,nt,nt,nt
COc1ncccc1-c1cc(C(=O)NCc2c(C)cc(C)[nH]c2=O)c2c(c1)N(C)CCO2,-12.6,1.4%[87.6 µM],35.5µM*,22.9%[87.6 µM]
CC(O)c1cc2n(n1)CCN(Cc1cc(=O)n3nc(C4CC4)sc3n1)C2 (stereo unspecified),-1.3,6.5%,25.1µM*,-7.8%
CN(C)CCNC(=O)c1nc2nc(-c3ccccc3)c(-c3ccncc3)cc2n1C,13.2,-3.0%[87.6 µM],22.4µM*,7.3%[87.6 µM]
O=C(C1CCCN([S+](=O)([O-])c2cccs2)C1)N1CCC(N2Cc3cccn3C2=O)CC1 (stereo unspecified),-8.9,-3.1%,nt,-3.8%
COc1cc2c(cc1OC)C(C[C@H]1CN(C(=O)Nc3cccc(Cl)c3)CC[C@H]1CC(=O)O)=NCC2,6.9,3.2%,31.6µM*,?
CN(C)c1ccc(C(=O)N2CCN(C(=O)c3ccc(N(C)C)cc3)[C@H](C(=O)N[C@H](Cc3c[nH]c4ccccc34)C(N)=O)C2)cc1,2.7,1.9%,28.2µM*,1.3%
CC1(c2ccccc2)N(Cc2ccccc2)C(=O)OC12CCN(C(=O)Cc1cccc(F)c1)CC2 (stereo unspecified),-2.4,-25.2%,i,?
C[S+](=O)([O-])N1CCC(Cn2ccc3c(N4CCOCC4)nc(-c4cncnc4)cc32)CC1,-15.1,-1.3%,?,-1.9%
O=C(NCc1ccc(C(F)(F)F)cc1)C1CCCN1c1nccc(Nc2ccccc2F)n1 (stereo unspecified),-7.9,-7.7%[12.5 µM],nt,10.5%
O=S(=O)(c1cccnc1)N1CCCC2(C1)Nc1cccnc1NC2=NCc1ccccc1 (stereo unspecified),10.3,-8.6%,28.2µM*,-19.1%
